MARV entry inh: blocks Marburg virus binding to or entry into cells. Marburg virus pseudotyped entry inhibition, cell reporter. Potency, µM (titrated, usually from 37.8 µM), without a hit: at the top dose activity change, negative = inhibition, actives largely listed as inhibitors. hit rate 1.8% among 300,000. AID 540276; calls by dose curve; tested in HEK293 cells; further: potency means the concentration at half of the fitted maximal effect
VACV Venus inh: vaccinia inhibition (Venus reporter); Vaccinia virus Venus reporter expression, fluorescence; hit rate 0.46% among 330,000; Potency, µM (top dose mostly 36.5 µM), inactives show at the highest dose activity change, negative = inhibition, hits mostly inhibitors; calls by dose curve; tested in A549 cells; further: potency means the concentration at half of the fitted maximal effect; nearly all actives have a fitted effect of over 30% in size
VACV mCherry inh: inhibitors of vaccinia virus infection (mCherry reporter signal); Vaccinia virus mCherry reporter infection, fluorescence; Potency, µM (highest dose often 36.5 µM), for the others: at the highest dose activity change, negative = inhibition, hits mostly inhibitors; hit rate 0.63% among 310,000; calls by dose curve; tested in A549 cells; further: potency means the concentration at half of the fitted maximal effect; nearly all actives have a fitted effect of over 35% in size
HCMV antiviral: human cytomegalovirus inhibition; HFF cells, HCMV-luciferase reporter, 72 h; active compounds read low; activity change, negative = inhibition, % at 57.5 µM; hit rate 4.5% among 410,000; in the data active means activity change below about -60%; inconclusive means no clear call, values can overlap the other calls; inactive means above about -39%
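Inhibition of viral replication was scored as loss of reporter luminescence in HFFs infected with HCMV-luciferase (MOI 1 PFU/cell) for 72 h; compounds tested at 2 doses, normalized to buffer and Salinomycin controls.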
HCV inhibitor: HCV inhibition | Potency, µM (top dose mostly 41.8 µM), without a hit: at the highest dose activity change, negative = inhibition, hits mostly inhibitors | hit rate 3.4% among 340,000 | AID 651820 | Huh7.5.1 HCVcc-Cre infection, luciferase reporter, 44 h; active means well fitted inhibition curve with a large enough effect; inconclusive means small, poorly fitted or top-dose-only effect, or another doubt; inactive means no such curve, though single readings can be large or run the other way; further: potency means the concentration at half of the fitted maximal effect
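A cell-based infection assay in which seeded cells (1,000 per well) receive test compound after 4 h, are inoculated with HCVcc-Cre at approximately 0.5 moi, and are incubated 44 h before luminescence detection.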
LASV entry inh: blocks Lassa virus binding to or entry into cells; Lassa virus pseudotype entry inhibition, cell reporter; Potency, µM (series often up to 37.9 µM), for the others: at the highest dose activity change, negative = inhibition, hits mostly inhibitors; hit rate 1.2% among 300,000; calls by dose curve; tested in HEK293 cells; further: potency means the concentration at half of the fitted maximal effect; nearly all actives have a fitted effect of over 50% in size
Numbers without * were called inactive; i = inactive; ? = inconclusive; nt = not tested or not shown; [ ] = remark or other dose. A selection: hits, their analogues and other compounds. The true share with any hit is near 7.8%. On the % scale 0 is the no-effect control and ±100 the full control effect.

SMILES | MARV entry inh | VACV Venus inh | VACV mCherry inh | HCMV antiviral | HCV inhibitor | LASV entry inh
COc1ccc(/C=N/NC(=O)c2ccn[nH]2)cc1COc1ccc([N+](=O)[O-])c(C)c1 | -16% | -15% | i | ? | -10% | ?
O=C(CNC(=O)c1ccc(F)cc1)N/N=C/c1cc(Br)ccc1OC(=O)/C=C/c1ccco1 | nt | 10% | ? | -77* | 10µM* | nt
CCn1cc(C(=O)N2CCN(c3ccccc3)CC2)c(=O)c2cc(S(=O)(=O)N(C)C3CCCCC3)ccc21 | 6%[46.1 µM] | -1% | -20% | 15 | nt | 16%[46.1 µM]
COc1ccc(OC)c(C2=Nn3c(nnc3-c3ccncc3)SC2)c1 | 4µM* | -8% | -6% | 0 | -22% | ?
Cc1ccccc1-c1nnn(CC(=O)Nc2sc3c(c2C#N)CCC(C(C)(C)C)C3)n1 (stereo not drawn) | 22%[46.1 µM] | -4% | -1% | 0 | nt | -3%[46.1 µM]
Cc1cc(N/N=C(/CCC(=O)O)C(=O)O)nc2ccccc12 | 1%[46.1 µM] | -4% | -7% | -8 | 11% | -12%
CCCCn1c(SCC(=O)N(C)C2CCS(=O)(=O)C2)nc2cc(S(N)(=O)=O)ccc21 (stereo not drawn) | nt | nt | nt | -61* | 8% | nt
COc1cccc(CNC(=O)c2sc3nc4n(c(=O)c3c2C)CCC4)c1 | nt | -3% | -11% | 6 | nt | 1%[46.1 µM]
O=C(c1cnn2c(C(F)(F)F)cc(-c3ccccc3)nc12)N1CCCCC1c1cccnc1 (stereo not drawn) | ? | -10% | -23% | ? | -15% | 1%
COc1cc2ccccc2cc1C(=O)N(CCN(C)C)c1nc2ccc(C)cc2s1 | 4.5µM* | -25% | -5% | -8 | 6.3µM* | ?
O=C(Nc1cccc(F)c1)c1ccc2c(c1)N(Cc1ccccc1)C(=O)c1ccccc1S2(=O)=O | ? | -17% | -24% | -89* | nt | -20%[46.1 µM]
CCc1cc(=O)oc2c3c(cc(OCC(=O)Nc4cccnc4)c12)OC(C)(C)CC3 | nt | -15% | -5% | -12 | 10µM* | nt
COc1cccc(C2c3c(oc4cc(C)cc(C)c4c3=O)C(=O)N2CCc2ccc(OC)c(OC)c2)c1 (stereo not drawn) | ? | 17% | 15% | 8 | nt | 0%[46.1 µM]
CCOC1=C2[C@@H](CN(S(=O)(=O)c3ccccc3C)[C@H]2c2ccc(Cl)cc2)[C@H]2C(=O)N(c3ccccc3)C(=O)[C@H]2C1 | nt | -15% | i | -25 | nt | nt
Cc1ccc(N=Nc2ccc(C)cc2NC(=O)Nc2ccccc2F)cc1 | nt | -23% | -19% | -67* | ? | nt
COc1ccc(-c2cc(C)cc3c2OC(CNC(=O)/C=C/c2ccncc2)C3)nn1 (stereo not drawn) | nt | -4% | -16% | nt | nt | nt
CSCCC(NS(=O)(=O)c1ccc2c(c1)oc(=O)n2C)C(=O)N1CCN(c2cccc(Cl)c2)CC1 (stereo not drawn) | nt | -8% | -11% | ? | nt | ?
Nc1ccc[n+](CC(=O)c2ccc(F)cc2)c1 | nt | 310% | 34% | nt | nt | nt
CC(C)Oc1ccc(C(=O)Nc2nc3ccccc3[nH]2)cc1 | ? | -5% | 52% | -60* | ? | 1.1µM*
C[C@@]12C(=O)Nc3cc(Cl)ccc3C(=O)N1[C@H]1c3cc(Cl)ccc3OC[C@@H]1[C@@H]2c1ccccc1 | nt | -25% | -14% | ? | ? | nt
COc1ccccc1NC(=O)CSc1nnc(Cc2cccs2)n1C | -8% | -9% | -14% | -5 | 2% | -1%
COc1ccc(-n2nc(C(=O)N(C)c3cc(Cl)ccc3OC)c3c4ccccc4n(C)c3c2=O)cc1 | -10%[46.1 µM] | 8% | -1% | -3 | nt | 8%[46.1 µM]
NC(=O)CC(NC(=O)c1ccccc1)c1ccc(N2CCN(c3ccc(F)cc3)CC2)c([N+](=O)[O-])c1 (stereo not drawn) | nt | ? | -19% | ? | 11µM* | nt
O=C(NCC1CC1)c1cc2c(c(-c3cccc(-c4ccccc4F)c3)n1)[C@@H](CCO)N(C(=O)CC1CC1)C2 | nt | -5% | -16% | ? | nt | nt
CCCCOc1ccc(Br)cc1CSC(=N)N | ? | -16% | -26% | -98* | 2µM* | ?
SMILES | MARV entry inh | VACV Venus inh | VACV mCherry inh | HCMV antiviral | HCV inhibitor | LASV entry inh
COc1ccc(OCC(=O)NC2CC(=O)N(c3cccc(OC)c3)C2)cc1 (stereo not drawn) | nt | -5%[7.34 µM] | -7%[7.34 µM] | -10 | nt | -12%[46.1 µM]
COCCNC(=O)c1ccc(-n2c(-c3ccccc3)cc3c2CCC(C)C3)cc1 (stereo not drawn) | nt | ? | ? | -101* | nt | 3%[46.1 µM]
COc1ccccc1NC(=O)C1CCN(S(=O)(=O)c2ccc3[nH]c4c(c3c2)CCCCC4)CC1 | nt | -9% | -16% | ? | nt | -3%[46.1 µM]
CCOC(=S)SCc1cn2ccc(C)cc2n1 | -1% | -10% | -16% | -65* | 5% | 22%
CC(C)(C)c1cc(CCC(=O)NNC(=S)NC(=O)c2ccccc2)cc(C(C)(C)C)c1O | ? | nt | nt | nt | 2.8µM* | ?
O=C(CCCn1c(=O)c2sccc2n(Cc2c(F)cccc2Cl)c1=O)NCc1ccccc1 | 15%[46.1 µM] | -10% | -20% | 4 | nt | 4%[46.1 µM]
CCOc1ccc(CCNC(=O)c2cc3c(=O)n(C)c4ccccc4c3n2C)cc1OCC | -3%[46.1 µM] | -20% | -19% | 1 | nt | 8%[46.1 µM]
O=C(O)CSCC(=O)Nc1ccc(C2CCCCC2)cc1 | ? | -10% | -7% | -92* | 15% | ?
COc1ccc(CN2CCCC(n3cc(C(=O)N4CCCCC4)nn3)C2)cc1OC (stereo not drawn) | nt | 5% | -8% | nt | nt | nt
CC(C)c1ccc(S(=O)(=O)N2CCN(C(C)C(=O)N3CCCC3)CC2)cc1 (stereo not drawn) | 18% | -17% | -16% | -70* | 19% | ?
O=c1cc(-c2ccccc2)nc2cc(-c3ccc(F)cc3)[nH]n12 | ? | ? | -26% | 44 | 0% | ?
COc1ccc(-n2nc(C(=O)NCC(=O)Nc3ccccn3)c3ccccc3c2=O)cc1 | ? | nt | nt | 17 | ? | -6%
COc1ccc(NC(=O)C2Cc3c(-c4ccco4)ccnc3O2)cc1OC (stereo not drawn) | nt | -28% | ? | -73* | nt | nt
CCC1CCc2c(sc3nc(SCC(=O)NCc4ccco4)n(-c4ccccc4)c(=O)c23)C1 (stereo not drawn) | ? | 11% | nt | -75* | -1% | -22%
Cc1csc(Nc2cccc3ccccc23)n1 | ? | -2% | -16% | -28 | -4% | 4%
COc1cccc(CC2(CO)CCCN(Cc3c(C)cc(C)cc3-n3cccn3)C2)c1 (stereo not drawn) | nt | -23% | -8% | -69* | ? | nt
COc1ccc(CCN(C)CCCC(C#N)(c2cc(OC)c(OC)c(OC)c2)C(C)C)cc1OC (stereo not drawn) | 8.9µM* | -16% | -3% | -32 | ? | ?
COc1ccc(OC)c(NC(=O)CS(=O)(=O)Cc2nc(-c3ccc(C)cc3)oc2C)c1 | 12%[46.1 µM] | -20% | -10% | -6 | nt | 5%[46.1 µM]
C=C1C(=O)[C@]23C[C@H]1CCC2[C@]1(C)C(=O)CC[C@@](C)(C(=O)O)C1C[C@@H]3O (stereo partly drawn) | nt | ? | ? | -19 | nt | nt
COc1ccc(-c2coc3c(C)c4oc(=O)c(CCC(=O)O)c(C)c4cc23)cc1 | -22% | -12% | -29% | nt | 2.5µM* | ?
CCCn1c(=N)n(CC(O)COc2ccc(C)cc2)c2ccccc21 (stereo not drawn) | ? | -20% | -14% | -6 | ? | ?
COc1ccc(S(=O)(=O)Nc2ccccc2-c2nnn(CC(=O)Nc3ccccc3OC)n2)cc1 | ? | -21% | -7% | -19 | ? | ?
CS(=O)(=O)c1ccc(C(=O)OCc2nnc(-c3ccccc3)o2)cc1[N+](=O)[O-] | 3.2µM* | ? | -17% | 8 | ? | ?

Screening data from PubChem BioAssay.
